AC50 and outcome data for three compounds are collected here from PubChem BioAssay (EPA / NIEHS).

Several values for one entry are separate records, joined by “and”; a condition that tells them apart may be missing. Identical values can stand only once. Where a structure was tested more than once in an assay, its records may differ in their call. Activity calls are given as the source filed them. Rule for the calls: active = hit-call score of the fitted dose curve at least 0.9, where 1 is the maximum; inactive = score below 0.9.

Read-out in test [1]: Matrix Metallopeptidase 9 (MMP9), MMP9 (gene 4318)
The test can be described thus: BSK_KF3CT_MMP9: BioMAP Diversity Plus: KF3CT Assay for Matrix Metallopeptidase 9 (MMP9) Biomarker Activity (AID 2283074).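 Note: MMP9 protein level quantified by ELISA in the co-culture.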 The conditions noted are these: primary human keratinocytes with fibroblasts; actives raise or lower the signal. An outline of the steps: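 ELISA read-out of MMP-9 at 24 h post-dosing in a co-culture of human skin keratinocytes and foreskin fibroblasts. Gain or loss of signal was fitted in both directions against DMSO.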

Read-out in test [2]: urokinase plasminogen activator (uPA), PLAU (gene 5328)
The test can be described thus: BSK_KF3CT_uPA: BioMAP Diversity Plus: KF3CT Assay for urokinase plasminogen activator (uPA) Biomarker Activity (AID 2283075). The settings on record: primary human keratinocytes with fibroblasts; actives raise or lower the signal. An outline of the steps:
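Skin co-culture (keratinocytes + foreskin fibroblasts), human primary; 24 h post-dose; uPA by ELISA; gain/loss fit vs DMSO baseline.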

Read-out in test [3]: CD40, CD40 (gene 958)
Briefly: BSK_LPS_CD40: BioMAP Diversity Plus: LPS Assay for CD40 Biomarker Activity (AID 2283076). The settings on record: primary human HUVEC with PBMC; actives raise or lower the signal. An outline of the steps: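 HUVEC plus PBMC co-culture stimulated with LPS; CD40 quantified by ELISA 24 h after compound dosing. Fitting was bidirectional relative to DMSO. SRB staining of parallel cultures flagged overt cytotoxicity.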

Read-out in test [4]: E-selectin (Homo sapiens) (UniProt P16581)
Briefly: BSK_LPS_Eselectin: BioMAP Diversity Plus: LPS Assay for Eselectin Biomarker Activity (AID 2283077). The settings on record: primary human HUVEC with PBMC; actives raise or lower the signal. An outline of the steps:
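Human umbilical vein endothelial cells co-cultured with PBMC under LPS stimulation; cell-surface E-selectin measured by ELISA 24 h after dosing. Change in either direction versus DMSO, with SRB total-protein staining in parallel cultures for cytotoxicity.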

Read-out in test [5]: Interleukin-8 (IL8), CXCL8 (gene 3576)
The test can be described thus: BSK_LPS_IL8: BioMAP Diversity Plus: LPS Assay for Interleukin-8 (IL8) Biomarker Activity (AID 2283078). The conditions noted are these: primary human HUVEC with PBMC; actives raise or lower the signal. An outline of the steps:
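Human umbilical vein endothelial cells co-cultured with PBMC, LPS-stimulated, exposed to compound for 24 h. IL-8 quantified by ELISA; fitted in both directions against DMSO, with SRB total-protein staining of parallel cultures for cytotoxicity.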

The nature of test [6]: BSK_LPS_SRB: Viability Assessment in the BioMAP Diversity Plus: LPS Assay (AID 2283079).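 Note: total protein by sulforhodamine B absorbance as a cytotoxicity measure; measured one day after compound addition.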 The settings on record: primary human HUVEC with PBMC. In outline:
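Co-culture of human umbilical vein endothelial cells and PBMC, read 24 h after dosing. Total protein by 0.1% SRB staining after 10% TCA fixation, absorbance at 560 nm; bidirectional fit against DMSO.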

Read-out in test [7]: Monocyte Chemoattractant Protein-1 (MCP1), CCL2 (gene 6347)
The test can be described thus: BSK_LPS_MCP1: BioMAP Diversity Plus: LPS Assay for Monocyte Chemoattractant Protein-1 (MCP1) Biomarker Activity (AID 2283081).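 For AC50: secreted MCP-1 protein quantified by ELISA in culture supernatant.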 The conditions noted are these: primary human HUVEC with PBMC; actives raise or lower the signal. In outline:
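Human umbilical vein endothelial cells co-cultured with PBMC, LPS-stimulated; secreted MCP-1 measured by ELISA 24 h after compound addition. Bidirectional curve fitting against DMSO baseline; SRB total-protein staining in parallel cultures for cytotoxicity.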

Test [8] can be described thus: BSK_LPS_PGE2: BioMAP Diversity Plus: LPS Assay for Prostaglandin E2 (PGE2) Biomarker Activity (AID 2283082).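 For AC50: secreted prostaglandin E2 measured by ELISA in LPS-stimulated co-culture.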 The settings on record: primary human HUVEC with PBMC; actives raise or lower the signal. An outline of the steps:
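PGE2 release measured by ELISA in an LPS-activated co-culture of human umbilical vein endothelial cells and peripheral blood mononuclear cells, read at 24 h post-dosing. DMSO served as baseline for bidirectional curve fitting.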

Read-out in test [9]: Macrophage colony-stimulating factor (MCSF), CSF1 (gene 1435)
The test can be described thus: BSK_LPS_MCSF: BioMAP Diversity Plus: LPS Assay for Macrophage colony-stimulating factor (MCSF) Biomarker Activity (AID 2283083). The conditions noted are these: primary human HUVEC with PBMC; actives raise or lower the signal. In outline:
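HUVEC–PBMC co-culture, M-CSF measured by ELISA 24 h after chemical dosing. Fitted in both directions relative to DMSO as negative control; overt cytotoxicity assessed by SRB total-protein staining in parallel cultures.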

Read-out in test [10]: Tissue Factor, F3 (gene 2152)
The test can be described thus: BSK_LPS_TissueFactor: BioMAP Diversity Plus: LPS Assay for Tissue Factor Biomarker Activity (AID 2283084). The conditions noted are these: primary human HUVEC with PBMC; actives raise or lower the signal. An outline of the steps:
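Human umbilical vein endothelial cells co-cultured with PBMC were dosed with compound. Cell-surface CD142 was measured by ELISA 24 h later. Activity was fitted bidirectionally against DMSO, with SRB total-protein staining in parallel cultures for cytotoxicity.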

Read-out in test [11]: Tumor necrosis factor (Homo sapiens) (UniProt P01375)
Briefly: BSK_LPS_TNFa: BioMAP Diversity Plus: LPS Assay for Tumour Necrosis Factor alpha (TNFa) Biomarker Activity (AID 2283085).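 For AC50: TNFa protein level quantified by ELISA in the co-culture.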 The settings on record: primary human HUVEC with PBMC; actives raise or lower the signal. An outline of the steps:
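TNFa was quantified by ELISA in LPS-activated co-cultures of human endothelial cells and PBMC, 24 h post-dosing. Both increases and decreases versus DMSO were fitted.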

Read-out in a further test: CD38, CD38 (gene 952)
The test can be described thus: BSK_SAg_CD38: BioMAP Diversity Plus: SAg Assay for CD38 Biomarker Activity (AID 2283087). The settings on record: primary human HUVEC with PBMC; actives raise or lower the signal. In outline: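 CD38 quantified by ELISA (fluorescence) in a superantigen-activated endothelial cell–PBMC co-culture at 24 h post-dose. Activity fitted in both directions relative to DMSO; parallel SRB and Alamar Blue cytotoxicity read-outs.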

Read-out in test [12]: CD40, CD40 (gene 958)
Briefly: BSK_SAg_CD40: BioMAP Diversity Plus: SAg Assay for CD40 Biomarker Activity (AID 2283088). The settings on record: primary human HUVEC with PBMC; actives raise or lower the signal. An outline of the steps:
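HUVEC plus PBMC co-culture, superantigen-activated, with CD40 read by ELISA 24 h after dosing. Curves fitted in both directions against DMSO. Overt cytotoxicity checked by parallel SRB total-protein staining.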

Read-out in a further test: CD69, CD69 (gene 969)
Briefly: BSK_SAg_CD69: BioMAP Diversity Plus: SAg Assay for CD69 Biomarker Activity (AID 2283089).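 For AC50: cell surface CD69 protein quantified by ELISA with fluorescence detection.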 The conditions noted are these: primary human HUVEC with PBMC; actives raise or lower the signal. In outline:
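Values derive from bidirectional fitting relative to DMSO vehicle. Cells: umbilical vein endothelium plus peripheral blood mononuclear cells, treated 24 h before fluorescent ELISA for CD69.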

Read-out in test [13]: Monocyte Chemoattractant Protein-1 (MCP1), CCL2 (gene 6347)
Briefly: BSK_SAg_MCP1: BioMAP Diversity Plus: SAg Assay for Monocyte Chemoattractant Protein-1 (MCP1) Biomarker Activity (AID 2283090). The settings on record: primary human HUVEC with PBMC; actives raise or lower the signal. In outline:
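Values derive from bidirectional fitting of ELISA-measured MCP1 against DMSO controls. Readings were taken 24 h after dosing human vascular endothelial cells co-cultured with peripheral blood mononuclear cells under superantigen stimulation.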

Read-out in test [14]: E-selectin (Homo sapiens) (UniProt P16581)
The test can be described thus: BSK_SAg_Eselectin: BioMAP Diversity Plus: SAg Assay for Eselectin Biomarker Activity (AID 2283091). The conditions noted are these: primary human HUVEC with PBMC; actives raise or lower the signal. An outline of the steps:
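Human umbilical vein endothelial cells co-cultured with peripheral blood mononuclear cells, SAg system. E-selectin is measured by ELISA 24 h after dosing and fitted bidirectionally against DMSO. Cytotoxicity is checked by SRB staining of parallel cultures.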

Read-out in test [15]: Monokine induced gamma interferon (MIG), CXCL9 (gene 4283)
The test can be described thus: BSK_SAg_MIG: BioMAP Diversity Plus: SAg Assay for Monokine induced gamma interferon (MIG) Biomarker Activity (AID 2283092). The conditions noted are these: primary human HUVEC with PBMC; actives raise or lower the signal. An outline of the steps: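 Values reflect bidirectional fitting of ELISA-measured MIG against DMSO vehicle, taken 24 h after dosing of a co-culture of human umbilical vein endothelial cells and peripheral blood mononuclear cells.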

The nature of test [16]: BSK_SAg_PBMCCytotoxicity: PBMC Cytotoxicity Assessment in the BioMAP Diversity Plus: SAg Assay (AID 2283093).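 For AC50: PBMC superantigen activated with SEB plus TSST-1 one hour after compound addition.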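 Note: fitted both ways against DMSO so a hit may be loss or gain of signal.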 The conditions noted are these: primary human HUVEC with PBMC. An outline of the steps: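 PBMC viability by Alamar Blue reduction, fluorescence read at 546/580 nm after 6 h dye exposure. Cells were dosed 1 h before SEB plus TSST-1 activation (20 ng/mL final each), then held 90 h; endothelial/PBMC human co-culture.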

Read-out in test [17]: Interleukin-1 alpha (IL1a), IL1A (gene 3552)
Briefly: BSK_LPS_IL1a: BioMAP Diversity Plus: LPS Assay for Interleukin-1 alpha (IL1a) Biomarker Activity (AID 2283080). The conditions noted are these: primary human HUVEC with PBMC; actives raise or lower the signal. An outline of the steps:
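Human umbilical vein endothelial cells co-cultured with PBMC and stimulated with LPS; IL-1a measured by ELISA 24 h after dosing. Bidirectional fitting against DMSO; cytotoxicity checked by SRB staining in parallel cultures.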

Chain of E-selectin (Homo sapiens) (P16581 whole entry, looked up): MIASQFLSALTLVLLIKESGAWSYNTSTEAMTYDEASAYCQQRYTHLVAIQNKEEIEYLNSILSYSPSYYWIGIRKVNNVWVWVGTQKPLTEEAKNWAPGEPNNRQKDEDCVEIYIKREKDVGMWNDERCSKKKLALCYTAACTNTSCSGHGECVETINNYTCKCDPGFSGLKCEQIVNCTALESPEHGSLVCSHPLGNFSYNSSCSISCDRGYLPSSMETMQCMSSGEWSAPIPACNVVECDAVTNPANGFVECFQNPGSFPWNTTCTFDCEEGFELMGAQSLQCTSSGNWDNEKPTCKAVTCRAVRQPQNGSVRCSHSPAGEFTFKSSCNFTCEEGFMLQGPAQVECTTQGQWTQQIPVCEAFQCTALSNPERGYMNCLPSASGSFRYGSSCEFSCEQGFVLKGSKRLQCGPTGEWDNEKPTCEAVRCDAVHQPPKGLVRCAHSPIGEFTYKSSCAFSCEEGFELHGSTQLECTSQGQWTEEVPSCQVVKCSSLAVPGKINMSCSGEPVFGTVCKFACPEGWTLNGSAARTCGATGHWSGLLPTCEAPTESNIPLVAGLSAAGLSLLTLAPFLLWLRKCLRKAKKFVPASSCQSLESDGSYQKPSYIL
Chain of Tumor necrosis factor (Homo sapiens) (P01375 whole entry, looked up): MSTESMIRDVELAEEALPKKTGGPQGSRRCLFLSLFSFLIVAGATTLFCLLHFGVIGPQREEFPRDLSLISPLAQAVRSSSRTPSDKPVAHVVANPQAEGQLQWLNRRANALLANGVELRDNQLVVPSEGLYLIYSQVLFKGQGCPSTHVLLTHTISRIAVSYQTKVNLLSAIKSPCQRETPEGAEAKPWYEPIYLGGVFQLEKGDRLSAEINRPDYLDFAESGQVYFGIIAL

In the case of `O=C(O)C(F)(F)C(F)(F)C(F)(F)C(F)(F)C(F)(F)C(F)(F)C(F)(F)C(F)(F)C(F)(F)C(F)(F)F`, the AC50 in [1] was 6.03 µM (active) and 3.85 µM (active) and 4.19 µM (active); in test [2], 9.7 µM (active) and 5.47 µM (active) and 5.16 µM (active); in the test with CD40, CD40 (gene 958) [3], 29500 nM (active); in test [5], 33.8 µM (active) and 2.03 µM (active); in test [6] it was 34800 nM (active); in test [7], 30200 nM (active). Moreover, the AC50 in test [8] is 22300 nM (active); in test [9], 31400 nM (active); in [10], 30200 nM (active); in test [11], 31.4 µM (active) and 4.39 µM (active) and 4.42 µM (active); with CD38, CD38 (gene 952), 37400 nM (active); in the test with CD40, CD40 (gene 958) [12], 29.2 µM (active) and 5.41 µM (active) and 5.27 µM (active). For the same compound, the AC50 is 30500 nM (active) with CD69, CD69 (gene 969); 35100 nM (active) in test [13]; 35300 nM (active) in test [14]; 34900 nM (active) in test [15]; 31500 nM (active) in [16]. For the same compound, the outcome with CD40, CD40 (gene 958) [3] is “inactive”; in test [4], “inactive”; in [5], “inactive”; in [6], “inactive”; in test [7], “inactive”; in test [8], “inactive”. The outcome was “inactive” in test [9]; “inactive” in test [10]; “inactive” in the test with CD38, CD38 (gene 952); “inactive” in the test with CD69, CD69 (gene 969); “inactive” in test [13]; “inactive” in test [14]. The result in [15] and in test [16] was inactive.
Take `Nc1cccc2ccccc12`: the values for the AC50 in test [1] and in test [10] were 20 µM (active) and 9830 nM (active), respectively. Further, the outcome was “inactive” in test [2]; “inactive” with CD40, CD40 (gene 958) [3]; “inactive” in [4]; “inactive” in test [5]; “inactive” in [6]; “inactive” in test [17]. Moreover, the outcome in test [7] was “inactive”; in test [8] it was “inactive”; in test [9], “inactive”; in [11] it was “inactive”; with CD38, CD38 (gene 952), “inactive”; with CD40, CD40 (gene 958) [12] it was “inactive”. In addition, the outcome in the test with CD69, CD69 (gene 969) is “inactive”; in test [13] it was “inactive”; in test [14], “inactive”; in test [15], “inactive”; in test [16], “inactive”.
As for `CC(=O)[O][Hg][c]1ccccc1`, the AC50 in test [1] is 0.189 µM (active); in test [2] it was 625 nM (active); with CD40, CD40 (gene 958) [3], 1620 nM (active); in [4] it was 3350 nM (active); in test [5], 6.47 µM (active); in [6], 1090 nM (active). The AC50 in test [17] is 1250 nM (active); in [7] it was 1700 nM (active); in test [8] it was 149 nM (active); in test [9], 989 nM (active); in [10], 1990 nM (active); in test [11], 1.62 µM (active). Moreover, the AC50 with CD38, CD38 (gene 952) is 560 nM (active); with CD40, CD40 (gene 958) [12] it was 1.46 µM (active); with CD69, CD69 (gene 969), 1390 nM (active); in [13] it was 1040 nM (active); in test [14] it was 1580 nM (active); in test [15] it was 1780 nM (active). The AC50 in [16] was 318 nM (active).
